Screens (PubChem)
SARS PLP yeast = qHTS of Yeast-based Assay for SARS-CoV PLP; 330,000 compounds, 0.19% hits; S. cerevisiae expressing SARS-CoV PLpro, growth rescue; AID 485353, 2010; Potency, µM (doses to about 32.9 µM), for the others: at the highest dose activity, positive = growth rescue, most hits filed as activators; calls by dose curve; further: 0% is about no effect; nearly all actives have a fitted effect of over 55% in size
Pf growth 96h = Primary qHTS for delayed death inhibitors of the malarial parasite plastid, 96 hour incubation; Potency, µM (series often up to 28.7 µM), for inactives: at the highest dose activity change, negative = inhibition, most hits filed as inhibitors; 320,000 compounds, 6.9% hits; P. falciparum luciferase reporter growth, 96 h; further: on the % scale 0 is the no-effect control and ±100 the full control effect
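Two parasite generations (96 h, 37 C, 5% CO2) of compound exposure in infected erythrocytes (0.05% parasitemia, 2% hematocrit). Luciferase-reporter P. falciparum; decreased luminescence indicates inhibited growth, aimed at apicoplast-acting delayed death.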
Pf growth 48h = Primary qHTS for delayed death inhibitors of the malarial parasite plastid, 48 hour incubation; 310,000 compounds, 5.9% hits; Potency, µM (highest dose often 28.7 µM), without a hit: top-dose activity change, negative = inhibition, hits mostly inhibitors; P. falciparum luciferase growth in erythrocytes, 48 h; further: on the % scale 0 is the no-effect control and ±100 the full control effect
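Growth was read as firefly luciferase luminescence after a 48 h, 37 C, 5% CO2 exposure of compounds to reporter-bearing P. falciparum cultures (0.1% parasitemia, 2% hematocrit final) in Albumax-supplemented RPMI 1640.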
Sm TGR inh = qHTS Assay for the Inhibitors of Schistosoma Mansoni Peroxiredoxins; purified TGR, DTNB reduction, TNB absorbance 405 nm; Potency, µM (series often up to 114 µM), for inactives: at the highest dose activity change, negative = inhibition, most hits filed as inhibitors; 360,000 compounds, 3% hits; further: on the % scale 0 is the no-effect control and ±100 the full control effect; nearly all actives have a fitted effect of over 60% in size
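First, TGR (20 nM dispensed) and NADPH were mixed with compound. Second, a 15 min room-temperature incubation followed. Third, further NADPH and then DTNB were added to start the reaction. Finally, TNB absorbance was monitored kinetically.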
Active calls of the source: *; ? = inconclusive; . = no result given; [ ] = dose if it differs, or a comment. In the library only some 12% were active in any assay of this set; here they are far more common. Unless noted, the call rests on the fitted dose curve; in most records, active means well fitted curve in the direction sought with a large enough effect; inconclusive means small, poorly fitted or top-dose-only effect, or another doubt; inactive means no such curve, though single readings can be large; an effect the other way counts as inactive or inconclusive. Potency means the concentration at half of the fitted maximal effect.

SMILES	SARS PLP yeast	Pf growth 96h	Pf growth 48h	Sm TGR inh
CCN1C(=O)C(=O)c2cc(C)ccc21	11µM*	.	.	.
CC(CN(C)C)CN1c2ccccc2Sc2ccccc21 (centres undefined)	.	?	13µM*	-5%
COC(=O)c1cc(S(=O)(=O)N2CCCCC2)ccc1N1CCOCC1	0%	-12%	?	3%
Cc1cccc(NC(=O)CN2C(=O)COc3ccc(S(=O)(=O)Nc4ccccc4)cc32)c1C	.	.	.	-9%
COc1ccc(-c2cc(C#N)nc(N3CCNCC3)n2)cc1	-8%	2.6µM*	.	3%
COc1cccc(-n2c(-c3cccc(F)c3)nc3c(cnn3-c3ccc(C)cc3)c2=O)c1	.	.	.	10%
CC(=O)Nc1ccc(C(=O)COC(=O)CCc2ccccc2)c(F)c1	-11%	?	-7%	-2%
CC(=O)c1ccc(N2CCN(S(=O)(=O)c3ccc4c5c3CC(=O)N5CC(C)S4)CC2)cc1 (centres undefined)	6%	?	3.3µM*	?
CC(C)(C)C(=O)Cn1c(NCCCO)nc2ccccc21	3%	12µM*	11%	5%
Cc1ccc(C(=O)NC(=S)NCc2ccccc2)cc1	-6%	?	86%	6.3µM*
CN(C(=O)COC(=O)c1ccc(C(C)(C)C)cc1)C1CCS(=O)(=O)C1 (centres undefined)	1%	-1%	?	0%
O=C(NC1CCCCCC1)c1ccc2c(c1)sc1nc(-c3ccccc3)cn12	.	.	.	-10%
O=C1c2ccccc2N2C(=O)c3ccccc3C2N1Cc1ccco1 (centres undefined)	10%	38%	-12%	14µM*
COc1cc(/C=C2/C(=O)N(C)C(=S)N2C)ccc1OCc1cccc(F)c1	-4%	3.3µM*	-1%	-5%
NNC(=S)NCc1ccccc1	3%	9.3µM*	?	1%
COc1ccc(C(=O)N(c2ccc(C)cc2)S(=O)(=O)c2ccc(C)cc2)cc1	.	.	.	0%
CCOc1ccc(N/C(=C(/C(Cl)=C(Cl)Cl)[N+](=O)[O-])n2cncn2)cc1	-2%	37%	.	11µM*
COc1ccc(C(=O)NCCS(=O)(=O)N2CCOCC2)cc1	?	36%	15%	-1%
COc1cccc(CNCc2c(C(=O)O)c(C)n(Cc3ccc(F)cc3Cl)c2C)c1OC	.	.	.	-15%
Cc1ccc2cc(C#N)c(N3CCCN(C(=S)NCCCN(C)C)CC3)nc2c1	2%	?	10µM*	?
c1ccc(C2CCC(N3CCN(c4ccccc4)CC3)CC2)cc1 (centres undefined)	5%	83%	0%	4%
CC(C)c1cccc(C(C)C)c1NC(=O)CCN1C(=O)NC2(CCCC2)C1=O	-2%	-19%	-6%	-2%
CSc1ccc(NS(=O)(=O)c2ccc(-n3cnnn3)cc2)cc1	4%	?	?	-13%
COc1ccc(Cn2c(SCc3cc(C)ccc3C)nc3cc(OC)c(OC)cc3c2=N)cc1	5%	?	1.7µM*	0%
O=C1C(I)=CC(=C(c2cc(I)c(O)c(I)c2)c2ccccc2C(=O)O)C=C1I	.	-25%	0%	.
SMILES	SARS PLP yeast	Pf growth 96h	Pf growth 48h	Sm TGR inh
Cc1ccnc(NC(c2ccccc2O)c2oc(CO)cc(=O)c2O)c1 (centres undefined)	?	27%	111%	1.8µM*
Cc1c(C#N)c(NC(=O)CCl)n(Cc2ccccc2)c1C	0%	19µM*	?	3.2µM*
Cc1cc(NC(=O)c2cc(-c3ccccc3C)nc3ccccc23)no1	16%	?	?	3%
CCOC(=O)C1=C(COC(=O)[C@@H]2CCCN2S(=O)(=O)c2ccc(C)cc2)NC(=O)NC1C (some centres undefined)	-1%	20%	14%	-4%
O=C(c1ccc(Cl)cc1)c1coc2ccc(O)cc12	-19%	168%	144%	2%
CCCCN1C=C(C(=O)OC)C(c2ccccc2C(F)(F)F)C(C(=O)OC)=C1	9%	0.52µM*	.	-14%
COc1c(Cl)cc(Cl)cc1C(=O)Nc1cccc(-c2nc3ccccc3o2)c1C	.	.	.	-9%
CC1CC(C)CN(C(=O)c2ccc(-c3ccc([N+](=O)[O-])cc3)o2)C1 (centres undefined)	3%	33%	57%	3.2µM*
Cc1ccc(-n2c(C)cc(/C=C3\NC(=O)NC3=O)c2C)c(C)c1	-4%	13µM*	13µM*	-31%
Cc1cc(N/N=C/c2ccc3c(c2)OCO3)nc2ccccc12	-1%	4.7µM*	?	5%
COc1ccc(Cn2ccc3nc(C)c(C(=O)Nc4ccc(OC(F)(F)F)cc4)cc3c2=O)cc1	.	.	.	1%
CC1(C)N=C(c2ccc(F)cc2)C(=O)N1CC(=O)Nc1ccccc1Cl	.	.	.	8%
NS(=O)(=O)c1ccc(NC(=S)NCc2ccccc2)cc1	15%	?	20%	-23%
Cc1ccc(NC(=O)CCNS(=O)(=O)c2ccc3c(c2)CCC(=O)N3)cc1F	0%	9.3µM*	50%	7%
COc1ccc(NCC(O)Cn2c(C)c(C)c3ccccc32)cc1 (centres undefined)	0%	7.4µM*	?	1%
CCOC(=O)c1c(NC(=O)c2cc(=O)c3cc(C)ccc3o2)sc2c1CCCC2	.	.	.	-2%
CCOc1cc(/C=C2\CCn3c2nc2cc(Cl)ccc2c3=O)ccc1O	2%	0%	-3%	2%
Cc1cc(CN2CCCC(C(=O)Nc3cccc(-n4cccn4)c3)C2)cc(C)c1O (centres undefined)	0%	33%	?	-10%
COc1ccc(C2C(C#N)=C(N)N(c3sc4c(c3C#N)CCCC4)C3=C2C(=O)CC(C)(C)C3)cc1 (centres undefined)	1%	.	6.6µM*	-3%
COc1cc2c(Nc3ccc(Br)cc3F)ncnc2cc1OCC1CCN(C)CC1	.	1.5µM*	0.67µM*	.
O=C(CSc1n[nH]c(-c2cccs2)n1)N1CCN(S(=O)(=O)c2ccc3ccccc3c2)CC1	0%	5.9µM*	.	0%
COc1ccccc1C(=O)NCCSCc1c(F)cccc1Cl	-7%	10µM*	?	11%
COc1ccc(NC(=O)c2cccnc2NCCc2ccccc2)cc1	10%	1.5µM*	?	-3%
Cn1nc(-c2ccccc2F)c2cc(C(=O)NCCc3ccc(Cl)cc3)sc21	.	.	.	-5%
O=C1CSC(c2cccnc2)N1c1ccccc1 (centres undefined)	1%	-5%	135%	6%
SMILES	SARS PLP yeast	Pf growth 96h	Pf growth 48h	Sm TGR inh
CCOC(=O)c1c(-c2ccccc2)csc1NC(=O)CSc1nnnn1C	-7%	.	4.7µM*	-10%
CCOc1ccccc1-c1ccc(C(=O)NCc2ccccc2)o1	-25%	7.4µM*	?	?
O=C(CN1CCSC1=O)N1CCN(S(=O)(=O)c2ccccc2)CC1	-2%	16%	0%	-3%
O=C(CN1c2cccc3cccc(c23)S1(=O)=O)NCc1ccc2c(c1)OCO2	5%	?	?	1%
CCOC(=O)C1(Cc2ccccc2Cl)CCN(C(=O)c2cnccn2)CC1	0%	9.3µM*	7%	9%
O=C(NS(=O)(=O)Nc1ccc(Br)cn1)c1c[nH]c2ccccc12	-16%	18%	30%	6%
